Menin-MLL TR inh – displaces Texas Red mutant MLL peptide from human menin; Potency, µM (doses to about 61.6 µM), for inactives: at the highest dose FP activity change, negative = inhibition, hits mostly inhibitors; Menin + Texas Red MLL mutant peptide, fluorescence polarization; hit rate 0.23% among 270,000; active = well fitted inhibition curve with a large enough effect in the polarisation, with a control signal flat, not every such curve was filed as active; inconclusive = small, poorly fitted or top-dose-only effect, or effect the other way, or a change in a side signal; inactive = no such curve, though single readings can be large or run the other way; the % refers to the polarisation; also: potency is read from the fitted curve at half-maximal effect; % of control where 0% means no effect
Target sequence (O00255 whole entry, looked up): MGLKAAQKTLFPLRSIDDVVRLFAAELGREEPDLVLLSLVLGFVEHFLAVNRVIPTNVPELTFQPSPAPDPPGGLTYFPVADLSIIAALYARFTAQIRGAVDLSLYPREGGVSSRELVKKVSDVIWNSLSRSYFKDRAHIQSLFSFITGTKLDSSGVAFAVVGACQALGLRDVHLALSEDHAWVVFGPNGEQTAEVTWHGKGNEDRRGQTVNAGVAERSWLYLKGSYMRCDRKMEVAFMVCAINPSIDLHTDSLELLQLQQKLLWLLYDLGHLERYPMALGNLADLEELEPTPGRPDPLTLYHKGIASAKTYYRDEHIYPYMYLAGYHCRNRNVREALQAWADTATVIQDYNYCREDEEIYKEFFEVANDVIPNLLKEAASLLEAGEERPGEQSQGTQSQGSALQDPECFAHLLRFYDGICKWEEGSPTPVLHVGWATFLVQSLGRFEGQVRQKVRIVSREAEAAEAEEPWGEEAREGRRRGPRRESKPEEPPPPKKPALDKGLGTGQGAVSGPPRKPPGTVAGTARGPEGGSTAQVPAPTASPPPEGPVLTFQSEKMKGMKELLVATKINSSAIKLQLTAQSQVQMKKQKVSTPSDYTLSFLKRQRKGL
Menin MLL FP FL – displaces fluorescein MLL peptide from human menin. FP activity change, % at 61.4 µM. 290,000 tested, under 10 active. Fluorescence polarization, fluorescein-MLL peptide displacement from menin. AID 1766; active = well fitted curve in the direction sought with a large enough effect in the polarisation, not every such curve was filed as active; inconclusive = small, poorly fitted or top-dose-only effect, or effect the other way, or a change in a side signal; inactive = no such curve, though single readings can be large or run the other way; the % refers to the polarisation; also: % of control where 0% means no effect
CXXC DNA block – MLL CXXC-DNA interaction inhibition. hit rate 0.037% among 290,000. AID 2662. MLL-CXXC / FITC-HOXA9 DNA fluorescence polarization. Potency, µM (top dose mostly 115 µM), for inactives: at the top dose activity change, negative = inhibition, most hits filed as inhibitors. Q03164; active = well fitted inhibition curve with a large enough effect in the polarisation, with a control signal flat, not every such curve was filed as active; inconclusive = small, poorly fitted or top-dose-only effect, or effect the other way, or a change in a side signal; inactive = no such curve, though single readings can be large or run the other way; the % refers to the polarisation; also: potency is read from the fitted curve at half-maximal effect
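Fluorescence polarization: 7 uM MLL-CXXC (stock) preincubated 5 min with compounds, then 50 nM fluorescein-HOX-A9 DNA (stock) added; 30 min ambient. Buffer 50 mM Tris-HCl pH 7.5, 50 mM NaCl, 1 mM DTT, 0.05% BSA.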
Lamin A splicing – LMNA splicing modulation; AID 1487; hit rate 0.01% among 200,000; HeLa LMNA splicing GFP/RFP minigene ratio, 48 h; Potency, µM (top dose mostly 46.1 µM), without a hit: top-dose ratio change, negative = inhibition, usual class: inhibitors; active = well fitted inhibition curve with a large enough effect in the signal ratio, with a control signal flat, not every such curve was filed as active; inconclusive = small, poorly fitted or top-dose-only effect, or effect the other way, or a change in a side signal; the % refers to the signal ratio; also: potency is read from the fitted curve at half-maximal effect; % is scaled to controls: 0 for no effect and ±100 for the full control effect
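Read-out is the ratio of GFP to DsRed2 object intensity, acquired by 488 nm laser-scanning cytometry on HeLa lamin A-EGFP minigene reporter cells. Compound incubation 48 hrs at 37 °C in Opti-MEM with 2% FBS; DMSO 0.5% final.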
* = called active by the depositor; ! = not confirmed by another sample; [ ] = another dose, or the depositor's remark. The sample as a whole holds a higher share of hits than the screen did.

What do the screens show for `CCN(CC)c1ccc(C=Nc2ccc(N(C)C)cc2)c(O)c1`?
Menin-MLL TR inh: 20µM*; Menin MLL FP FL: inconclusive; CXXC DNA block: inconclusive; Lamin A splicing: -6.8%

Results for Nc1nonc1-c1nc2ccccc2n1CC(=O)N/N=C\c1ccc(-c2ccc(Cl)cc2)o1 ?
Menin-MLL TR inh: 10µM*; Menin MLL FP FL: 11.0; CXXC DNA block: 49.2%; Lamin A splicing: 21.4%

What do the screens show for `O=C(O)COc1cccc2c1CCC=C2CCO/N=C(\c1ccccc1)c1cccnc1`?
Menin-MLL TR inh: 10.6%; Menin MLL FP FL: -4.4

What do the screens show for `O=C(Nc1cccc(-c2csc(Nc3ccccc3)n2)c1)c1ccccc1`?
Menin MLL FP FL: 3.2; CXXC DNA block: 4.7%

What do the screens show for `COc1[nH]c(/N=C/c2ccccc2)c(C#N)c1C#N`?
Menin-MLL TR inh: 11.2µM*; Menin MLL FP FL: inconclusive; CXXC DNA block: 8.2%; Lamin A splicing: 6.8%

Results for OC(CNCCc1ccc(C(F)(F)F)cc1)COc1cccc2ccccc12 (stereo not given) ?
Menin-MLL TR inh: 1.4%; Menin MLL FP FL: 8.2; CXXC DNA block: 10.7%; Lamin A splicing: -12.3%

How did C=CC#CC[N+]1(CC#Cc2ccccc2)CCOCC1 do in these assays?
Menin-MLL TR inh: 25.1µM*; Menin MLL FP FL: -19.7; CXXC DNA block: 51.5%; Lamin A splicing: 6.5%

Results for COc1ccc(C2=Nn3c(nnc3-c3ccccc3OC)SC2)cc1OC ?
Menin-MLL TR inh: 11.2µM*; Menin MLL FP FL: 5.3; CXXC DNA block: -5.6%; Lamin A splicing: inconclusive

What do the screens show for `CC(C)(C)OC(=O)NS(=O)(=O)Nc1ccccc1Br`?
Menin-MLL TR inh: 13.1%; Menin MLL FP FL: -0.9

What do the screens show for `COc1ccc(-c2nnc3n2N=C(c2ccccc2OC)CS3)cc1OC`?
Menin-MLL TR inh: -16.7%; Menin MLL FP FL: 2.6

How did O=C1C2C3c4ccccc4C(c4ccccc43)C2C(=O)N1c1nc(-c2ccccc2)cs1 (stereo not given) do in these assays?
Menin-MLL TR inh: 11.2µM*; Menin MLL FP FL: 3.1; CXXC DNA block: 24.2%; Lamin A splicing: -1.9%

Results for COC(=O)C1=C(C(=O)OC)[C@@H]2N(C)c3ccccc3[C@@]23C[C@@H](C(=O)OC)N(S(=O)(=O)c2ccc(C(F)(F)F)cc2)C3=N1 ?
Menin-MLL TR inh: 0.2%[11.7 µM]; Menin MLL FP FL: -2.6[11.7 µM]; Lamin A splicing: 9.3%[9.22 µM]

Results for COc1cc2nc(SCc3ccc(Cl)cc3Cl)n(Cc3cccs3)c(=N)c2cc1OC ?
Menin-MLL TR inh: 39.8µM*; Menin MLL FP FL: 0.5; CXXC DNA block: 21.5%; Lamin A splicing: 6.8%

What do the screens show for `Cc1noc(C)c1-c1ccc2ncnc(N3CCN(C)CC3)c2c1`?
Menin-MLL TR inh: -24.5%; Menin MLL FP FL: -1.3; Lamin A splicing: 7.08µM*

Results for CCCCOc1ccc(-c2c(C#N)c(N)nc(SCC(N)=O)c2C#N)cc1 ?
Menin-MLL TR inh: 12.6µM*; Menin MLL FP FL: 2.0; CXXC DNA block: -5.9%; Lamin A splicing: 2.6%

What do the screens show for `Cc1noc(C)c1-c1ccc2ncnc(N3CCOCC3)c2c1`?
Menin-MLL TR inh: -1.9%; Menin MLL FP FL: 0.9; Lamin A splicing: 10µM*

Results for COc1cc2nc(SCc3ccc(C(F)(F)F)cc3)n(Cc3cccs3)c(=N)c2cc1OC ?
Menin-MLL TR inh: 17.2%; Menin MLL FP FL: 4.1; CXXC DNA block: 5.2%; Lamin A splicing: -1.9%

How did O=C(O)C[C@@H]1C(=O)O[C@@H]2C(COC(=O)c3cc(O)c(O)c(O)c3)O[C@@H](OC(=O)c3cc(O)c(O)c(O)c3)[C@@H](OC(=O)c3cc(O)c(O)c4c3[C@H]1[C@H](O)C(=O)O4)[C@H]2OC(=O)c1cc(O)c(O)c(O)c1 (stereo not given in full) do in these assays?
Menin MLL FP FL: 11.8; CXXC DNA block: 28.2µM*

What do the screens show for `COC1OC(COC(=O)c2ccccc2)C(OC(=O)c2ccccc2)C1OC(=O)c1ccccc1` (stereo not given)?
Menin-MLL TR inh: 18.9%; Menin MLL FP FL: 0.6; CXXC DNA block: 1.2%

How did COc1ccc(OC)c2sc(NC(=O)c3ccc(S(=O)(=O)N4CCOCC4)cc3)nc12 do in these assays?
Menin-MLL TR inh: 17.8µM*; Menin MLL FP FL: -0.4; CXXC DNA block: 9.7%; Lamin A splicing: -0.3%

Results for Cc1ccc(NC(=O)C2C3CCC(O3)C2C(=O)O)cc1C (stereo not given) ?
Menin-MLL TR inh: -3.4%; Menin MLL FP FL: 0.9; CXXC DNA block: 3.7%

How did Cc1cc(C)c2sc(NC(=O)c3ccc(S(=O)(=O)N4CCOCC4)cc3)nc2c1 do in these assays?
Lamin A splicing: 20.0%[46 µM]

What do the screens show for `C[C@H]1Cc2c(-c3ccccc3)nc3c(c2CO1)CN(C(=O)c1cc(I)ccc1F)CC3`?
Menin-MLL TR inh: -1.2%[11.7 µM]; Menin MLL FP FL: 1.6[11.7 µM]; Lamin A splicing: 11.2%[9.22 µM]

How did CC[C@@H](C)[C@H](CNC)NC[C@@H](Cc1cccc2ccccc12)NCCc1cccc(C(F)(F)F)c1 do in these assays?
Menin-MLL TR inh: 31.6µM*; Menin MLL FP FL: 1.2; CXXC DNA block: 126.8%

Results for O=C(O)C1C2CCC(O2)C1C(=O)Nc1ccc(O)cc1 (stereo not given) ?
Menin-MLL TR inh: 31.6µM*; CXXC DNA block: -1.7%; Lamin A splicing: inconclusive

Results for O=C(CSc1nc2ccccc2s1)N1c2ccccc2Sc2ccc(Cl)cc21 ?
Menin-MLL TR inh: 20µM*; Menin MLL FP FL: -4.2; CXXC DNA block: 23.2%; Lamin A splicing: inconclusive

What do the screens show for `NNC(=O)Cn1c(-c2nonc2N)nc2ccccc21`?
Menin-MLL TR inh: -0.8%; Menin MLL FP FL: 6.5; CXXC DNA block: 1.8%; Lamin A splicing: -10.2%[46 µM]

How did COc1ccccc1COCC(O)CNCCc1ccc(C(F)(F)F)cc1 (stereo not given) do in these assays?
Menin-MLL TR inh: 22.4µM*; Menin MLL FP FL: -7.4; CXXC DNA block: 13.1%

Results for NCCc1cnc[nH]1 ?
Menin-MLL TR inh: -8.0%; Menin MLL FP FL: -3.5; CXXC DNA block: -2.2%; Lamin A splicing: 0.891µM*!

What do the screens show for `Cc1cccc2c1NC(C)CC2C` (stereo not given)?
Menin-MLL TR inh: 25.1µM*; Menin MLL FP FL: -3.4; CXXC DNA block: -1.1%; Lamin A splicing: 5.5%

Results for O=C(Nc1nc(-c2ccc3c(c2)Cc2ccccc2-3)cs1)c1ccccc1 ?
Menin-MLL TR inh: 15.8µM*; Menin MLL FP FL: 2.5; CXXC DNA block: 5.3%; Lamin A splicing: -12.3%

How did Cc1ccc(-c2nnc(Nc3ccc(Br)cc3)c3ccccc23)cc1S(=O)(=O)N1CCN(C)CC1 do in these assays?
Lamin A splicing: 4.3%[46 µM]

What do the screens show for `O=C1[C@H]2[C@H]3[C@H](O)[C@H](O)C/C(=N/OC[C@@H](O)COCc4ccco4)[C@@H]3CC[C@@H]2C(=O)N1C1CCCCC1`?
Menin-MLL TR inh: -9.9%[11.7 µM]; Menin MLL FP FL: -3.2[11.7 µM]

What do the screens show for `C=CC1=C2C=C(C3CC3)N(Cc3ccco3)C=C2C(=O)C(C)(OC(=O)c2ccco2)C1=O` (stereo not given)?
Menin-MLL TR inh: 2.4%[11.7 µM]; Menin MLL FP FL: 0.5[11.7 µM]; Lamin A splicing: 5.9%[9.22 µM]

From PubChem
